Screening data (PubChem BioAssay)
TEAD-YAP block = TEAD-YAP interaction inhibition; HEK-TIYL cells, TEAD-Gal4/YAP UAS-luciferase luminescence; inhibition, % at 9.12 µM; actives 1.4% (n = 640,000); in the data active = inhibition above about 32%;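 also: 0% = median of test compound wells and 100% = reference inhibitor wells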
MITF inh = blocks human microphthalmia-associated transcription factor; AlphaScreen MITF homodimerization, bead proximity signal; inhibition, % at 2.6 µM; actives 0.91% (n = 650,000); AID 1259374; in the data active = inhibition above about 50%;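 also: 0% = vehicle wells with protein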
GPR151 activ = activators of human GPR151 | activation, % at 11.2 µM | Q8TDV0 | PathHunter beta-arrestin GPR151 cells, luminescence | actives 1% (n = 650,000) | AID 1508602; in the data active = activation above about 4.9%;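 also: 0% = median of compound wells and 100% = cells with positive control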
Target sequence (Q8TDV0 whole entry, looked up): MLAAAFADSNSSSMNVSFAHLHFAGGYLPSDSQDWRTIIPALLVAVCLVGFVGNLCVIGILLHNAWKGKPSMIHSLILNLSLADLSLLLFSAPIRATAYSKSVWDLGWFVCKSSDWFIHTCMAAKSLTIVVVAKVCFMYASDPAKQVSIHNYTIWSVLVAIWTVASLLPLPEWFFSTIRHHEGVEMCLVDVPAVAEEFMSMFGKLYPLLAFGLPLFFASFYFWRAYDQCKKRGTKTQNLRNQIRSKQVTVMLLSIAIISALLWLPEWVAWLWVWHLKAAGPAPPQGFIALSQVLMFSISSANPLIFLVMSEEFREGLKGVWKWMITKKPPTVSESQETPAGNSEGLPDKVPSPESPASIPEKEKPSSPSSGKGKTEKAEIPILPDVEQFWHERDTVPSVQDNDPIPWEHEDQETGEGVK
FBW7 act = activators of human E3 ligase FBW7; normalized activity (activation), % at 26.1 µM; AID 1259310; AlphaScreen FBW7–phospho-cyclin E peptide binding, activator screen; Q969H0; actives 0.13% (n = 650,000); in the data active = normalized activity above about 1.9%;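 also: purified mutant Fbw7 with reduced substrate affinity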
Active calls of the source: *; . = no result shown. Most compounds without a hit are left out; they make up all but 3.4% or so of the library.

SMILES | TEAD-YAP block | MITF inh | GPR151 activ | FBW7 act
COc1ccc(-c2csc3nc(-c4ccccc4Br)oc(=O)c23)cc1 | -1.4 | 15.6 | -0.2 | 0.0
CCCN1C(=O)C(=O)c2cc(C)ccc21 | -3.2 | 1.8 | -0.2 | 0.4
COCc1oc2ccc(NS(=O)(=O)c3ccc(C)cc3)cc2c1C(=O)OC | 55.0* | -7.0 | -1.2 | -0.1
Cc1ccc(S(=O)(=O)Nc2cc(Cl)c(O)c3ncccc23)cc1 | 4.3 | 21.8 | -1.0 | -1.2
CCC(=O)NC(c1ccc(OC)cc1)c1ccc2cccnc2c1O (configuration not stated) | 32.4* | 63.1* | 0.4 | -1.8
NC(CC(=O)O)c1ccc(F)cc1 (configuration not stated) | -0.6 | -2.5 | -1.1 | -0.1
CCC1=C[C@@H]2CN(C1)Cc1c([nH]c3ccccc13)[C@@](C(=O)OC)(c1cc3c(cc1OC)N(C)[C@H]1[C@@](O)(C(=O)OC)[C@H](OC(C)=O)[C@]4(CC)C=CCN5CC[C@]31[C@@H]54)C2 | 65.3* | 19.0 | -0.5 | 0.0
COc1ccc(S(=O)(=O)NCCNc2nc(C)cc(N(C)C)n2)c(OC)c1 | 32.3* | 8.8 | -2.3 | 0.4
c1cc(-n2cnc3c(NCCN4CCOCC4)nc(NCc4ccc5c(c4)OCO5)nc32)cs1 | 13.6 | 16.9 | -1.1 | 0.1
CN1CCN(c2ccnc3c(-c4ccc(Cl)cc4)cnn23)CC1 | -53.6 | -9.4 | -0.2 | 0.2
CC[C@@H]1NC(=O)[C@@H]2C[C@H](NC(=O)Nc3ccc(Cl)cc3Cl)CN2C1=O | -12.7 | 8.2 | -0.6 | 0.6
O=C(c1cnc(N2CCN(c3ncccn3)CC2)c2ccccc12)N1CCN(Cc2ccc3c(c2)OCO3)CC1 | 60.8* | 14.1 | -0.6 | 0.0
CCOc1ccccc1Nc1sc(C(=O)c2cccc([N+](=O)[O-])c2)c(N)c1C#N | 9.3 | -1.1 | -1.9 | -0.2
O=[N+]([O-])c1ccc(N=C(c2cccc([N+](=O)[O-])c2)N2CCCCC2)cc1 | -17.9 | -15.7 | 1.8 | -0.7
NC(=O)c1sc2nc3c(c(-c4ccco4)c2c1N)CCCCC3 | 39.7* | -10.6 | 0.1 | 0.2
CCCc1ccc(-c2ccc(F)c(N3C(=O)c4cccc(F)c4C3=O)c2)nc1 | 61.9* | 0.2 | -7.6 | -0.1
COc1ccccc1N=C1SCCN1C(=O)c1ccc([N+](=O)[O-])o1 | 4.3 | 3.2 | -1.0 | 2.2*
CCCOc1ccc(C(=O)NN)cc1OC | 46.7* | 14.8 | -1.8 | 0.5
Oc1ccc(/C=N/NC(=S)NCCN2CCOCC2)c(O)c1 | -6.4 | 93.6* | 1.6 | -1.2
CCOC(=O)c1ccc(N/C=C\C(=O)c2ccc3c(c2)OCO3)cc1 | 33.0* | -10.6 | -0.9 | 0.0
COc1ccc(CNCc2ccco2)cc1OCc1ccccc1 | -12.3 | 40.7 | -0.7 | -0.1
CN(C)c1ccc(/C=C/C(=O)/C=C/c2ccco2)cc1 | -4.4 | 63.1* | -0.7 | 0.6
CC1=C(C(=O)OCc2ccc3c(c2)OCO3)C(c2ccc(F)cc2)NC(=O)N1 (configuration not stated) | 60.8* | 12.1 | 1.4 | -0.1
CCC1=NN2C(=N)/C(=C/c3ccc(OCCOc4ccc(C(C)CC)cc4)cc3)C(=O)N=C2S1 (configuration not stated) | -1.2 | 14.0 | 0.6 | 0.1
Cc1ccc2nc(-c3ccc(F)cc3)cn2c1 | 93.4* | -15.5 | -10.0 | 0.1
SMILES | TEAD-YAP block | MITF inh | GPR151 activ | FBW7 act
O=C(Nc1ccccc1)c1ccc(Cl)c(S(=O)(=O)Nc2ccc(I)cc2)c1 | 35.9* | 4.0 | 0.2 | -0.1
Cc1cc(SCC(=O)Nc2ccc3c(c2)OCCO3)nc(=O)[nH]1 | 14.1 | -9.2 | -1.4 | 0.2
CC(=O)N(C1=C(N2CCN(C)CC2)C(=O)c2ccccc2C1=O)c1cccc(F)c1 | 88.3* | -2.2 | -1.5 | -0.1
Cc1ccc(-c2c3c(nc4sc(C(=O)Nc5ccc(C)c(C)c5)c(N)c24)CCCC3)o1 | -5.2 | -14.0 | 0.4 | -0.2
COc1ccc(-c2nc3c(c4c2C[C@H](c2ccccc2)OC4)CN(C(=O)N[C@@H](C)c2ccccc2)CC3)c(C)c1 | . | -4.5 | -1.1 | 0.0
NNC(=O)/C(=C/c1cccs1)NC(=O)c1ccccc1Cl | 42.4* | 11.3 | -1.6 | 1.3
NC(=O)NC(c1ccccc1)c1cccc(Cl)c1 (configuration not stated) | 1.3 | 16.6 | -0.2 | 0.8
Cc1nnc(N(C(=O)c2cnccn2)c2ccccc2)s1 | 61.7* | -2.2 | -2.1 | -0.2
COc1ccc(C(C)=O)cc1CSc1nc2ccccc2c(=O)n1NC(=O)c1ccccc1 | -14.9 | 7.2 | -1.3 | -0.1
CC(C)C(NC(=O)c1ccc2c(c1)OCO2)C(=O)NN (configuration not stated) | 14.1 | 0.0 | 1.3 | -0.1
CNC(=O)c1cc(I)c(OCc2ccccc2)c(OC)c1 | -11.1 | -21.4 | -1.4 | 0.1
CCOc1ccc(-c2csc(NC(=O)CN3C(=O)CCC3=O)n2)cc1 | -13.1 | -1.4 | 0.5 | -0.1
Cc1cc(Cl)ccc1OCCNC(=S)NC(=O)c1cncc(Br)c1 | 5.0 | 13.6 | 0.5 | 0.3
CCOc1cc(/C=C2/NC(=O)N(Cc3ccccc3F)C2=O)c(Br)cc1O | 1.4 | 0.0 | -1.0 | -0.1
Cc1ccc2nc(C(F)(F)F)c(C#N)c(N)c2c1 | 44.9* | -10.2 | -0.6 | -0.1
COc1cccc(-c2ccc3nnc(SCC(=O)N4CCN(c5ccccc5)CC4)n3n2)c1 | 32.8* | 13.4 | -1.5 | 0.6
Cc1sc2ncnc(N/N=C/c3ccc(N(C)CCO)cc3)c2c1C | -3.0 | -0.5 | 0.7 | -0.2
Cc1cc(C)cc(CC(CC(=O)O)C(=O)O)c1 (configuration not stated) | 5.8 | -17.4 | 0.2 | 0.1
NC(=O)c1c(NC(=O)CCl)sc2c1CCC2 | 60.9* | 5.4 | -0.5 | -0.2
Oc1cccc(/C=N/NC(=S)NCCN2CCOCC2)c1O | -17.5 | 106.2* | -0.3 | -1.3
COc1ccc2c(c1)C(C)=CC(C)(C)N2S(=O)(=O)c1ccc(Cl)cc1 | 48.0* | -1.9 | 0.6 | -0.1
CC(C)(C)c1ccc(-c2nc(-c3c(F)cccc3F)no2)cc1 | 68.5* | -7.6 | 1.3 | 0.1
CCNc1cc(C)nc(NCCNC(=O)Nc2cc(Cl)ccc2OC)n1 | 32.6* | 1.6 | -0.7 | -0.1
O=C(c1ccccc1)N1c2ccc(Br)cc2C2C=CCC2C1c1ccc(Br)cc1 (configuration not stated) | -6.5 | 4.1 | 1.4 | -0.1
CC(=O)OC12CO[C@@H]1C[C@H](O)[C@@]1(C)C(=O)[C@H](O)C3=C(C)[C@@H](OC(=O)[C@H](O)[C@@H](NC(=O)OC(C)(C)C)c4ccccc4)CC(O)([C@@H](OC(=O)c4ccccc4)[C@H]21)C3(C)C (some centres not stated) | 51.0* | 8.3 | -2.0 | 0.4
SMILES | TEAD-YAP block | MITF inh | GPR151 activ | FBW7 act
CCCCN(C(=O)CCl)C1CCS(=O)(=O)C1 (configuration not stated) | 72.7* | 5.7 | 1.7 | 0.0
CCOC(=O)C1=C(C)Nc2nnnn2C1c1cc(Br)c(OC)c(OC)c1 (configuration not stated) | 53.4* | 2.8 | 1.0 | 0.9
CC(C)Nc1cc(N2CCOCC2)c2noc3c2c1C(=O)c1ccccc1-3 | 21.4 | 56.3* | 1.3 | -0.6
CC(C)NCCOCCOc1c(Cl)cccc1Cl | -17.7 | 34.8 | 0.0 | -0.2
Cc1ccc(CSc2ncnc3c2c(-c2ccccc2)cn3-c2cccc(F)c2)cc1 | -10.4 | -6.8 | -0.7 | -0.1
CC(C)(C)C(=O)NC1CCN(Cc2nnnn2Cc2ccco2)CC1 | 70.5* | -0.6 | -4.9 | 0.1
O=C(Cc1c[nH]c2ccccc12)Nc1nnc(C2CC2)s1 | 34.2* | -1.2 | -0.5 | -0.1
